# In PubChem BioAssay (NCI):
# Compounds without any hit were thinned out: in the full panel of roughly 83,000, 20% have a hit.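 Assay: single dose, 48 h. Readout: percent growth (0 = no net growth; negative = cell death). Active: <10.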 Values without a mark were called inactive. The source made the active and inactive calls.
# Test system: SR leukemia
# Experiment: NCI-60 one-dose screen, 48 h (100 = growth as untreated, 0 = no growth, -100 = all killed)
# Details: 10 µM unless noted
row,Compound,growth
1,CCOC(=O)C1=C(C)NC(SCc2nnc(-c3ccc(Cl)cc3)o2)=NC1c1ccc(Cl)cc1 (stereo not given),42.9%
2,O=Cc1ccc2nc(C(Cl)(Cl)Cl)ccc2c1,93.2%
3,CCCc1n(Cc2ccc3ccccc3c2)c2ccccc2[n+]1Cc1ccc2ccccc2c1,-46.7% (active)
4,CC(CN1CCN(CCOCCO)CC1)CN1c2ccccc2Sc2ccc(Cl)cc21 (stereo not given),-2.53% (active)
5,Clc1ccc(Nc2ncnc3c2sc2ncccc23)c(Cl)c1,9.78% (active)
6,COc1ccc(/C=C(/C(=O)N2CCN(c3ccccc3)CC2)c2cc(OC)c(OC)c(OC)c2)cc1O,9.53% (active)
7,C#CCNC(=S)N/N=C(\C)c1ccccn1,3.06% (active)
8,CC(C)NC(=O)OCC#CCOC(=O)NC(C)C,102%
9,Cc1cc(C)c2c(n1)sc1c(Nc3ccc(Cl)cc3Cl)ncnc12,4.08% (active)
10,CCCCn1cnc(-c2cc(-c3ccccc3)cc(C(F)(F)F)c2)n1,89.5%
11,O=C1c2ccccc2C(=O)c2c1oc1ccc3ccccc3c21,60.8%
12,COC1=CC(c2ccc[nH]2)=N/C1=C\c1[nH]c(C)c(C(=O)CCCCCCCCC(=O)O[C@H]2CC[C@H]3C4CCc5cc(O)ccc5C4CC[C@]23C)c1C (stereo not given in full),-14.6% (active)
13,CCSc1ccc([C@@H]2[C@@H](N)C(=O)N2c2cc(OC)c(OC)c(OC)c2)cc1,14.4%
14,COc1ccc2[nH]cc(C(c3ccc(Cl)cc3)N3CCCC3)c2c1 (stereo not given),59.9%
15,Oc1[nH]c2ccc(Cl)cc2c1/C=c1/ccc2c(c1)N=C(c1ccc(F)cc1)N=2,8.49% (active)
